Results: PubChem BioAssay (NCI)
The panel holds about 83,000 compounds, 20% with a hit somewhere; the sample as a whole holds those more often.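 Single-dose data. Exposure time 48 hours. Values below 10 considered active.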 Active and inactive are the calls of the source.

Legend:
Assay in all cases: NCI-60 one-dose screen, 48 h (100 = growth as untreated, 0 = no growth, -100 = all killed)
Conditions in all cases: 10 µM unless noted
SR leukemia = tested on: SR leukemia
RPMI-8226 leukemia = tested on: RPMI-8226 leukemia
OVCAR-8 ovarian = tested on: OVCAR-8 ovarian
OVCAR-5 ovarian = tested on: OVCAR-5 ovarian
OVCAR-4 ovarian = tested on: OVCAR-4 ovarian
SK-OV-3 ovarian = tested on: SK-OV-3 ovarian
IGROV1 ovarian = tested on: IGROV1 ovarian
HS 578T breast = tested on: HS 578T breast
NCI/ADR-RES ovarian = tested on: NCI/ADR-RES ovarian
T-47D breast = tested on: T-47D breast
MDA-MB-435 melanoma = tested on: MDA-MB-435 melanoma
SW-620 colon = tested on: SW-620 colon
MCF7 breast = tested on: MCF7 breast
HCT-116 colon = tested on: HCT-116 colon
HCC-2998 colon = tested on: HCC-2998 colon
KM12 colon = tested on: KM12 colon
OVCAR-3 ovarian = tested on: OVCAR-3 ovarian
BT-549 breast = tested on: BT-549 breast

Measured: growth

CC(=O)CC(c1ccc([N+](=O)[O-])cc1)c1c(O)c2ccccc2oc1=O (stereo unspecified)
inactive: SR leukemia 92.9% | RPMI-8226 leukemia 108% | OVCAR-8 ovarian 105% | OVCAR-5 ovarian 100% | OVCAR-4 ovarian 110% | SK-OV-3 ovarian 108% | IGROV1 ovarian 107% | HS 578T breast 97.9% | NCI/ADR-RES ovarian 105% | T-47D breast 95.7% | MDA-MB-435 melanoma 103% | SW-620 colon 101% | MCF7 breast 102% | HCT-116 colon 101% | HCC-2998 colon 105% | KM12 colon 98.5%

COc1ccc(NC(=O)c2sc3c(=O)[nH]c(C(F)(F)F)nc3c2C)cc1
inactive: SR leukemia 106% | RPMI-8226 leukemia 95% | OVCAR-8 ovarian 100% | OVCAR-5 ovarian 116% | SK-OV-3 ovarian 98.5% | IGROV1 ovarian 90% | OVCAR-3 ovarian 112% | HS 578T breast 104% | NCI/ADR-RES ovarian 102% | BT-549 breast 103% | MDA-MB-435 melanoma 103% | SW-620 colon 112% | MCF7 breast 84.3% | HCT-116 colon 100% | HCC-2998 colon 111% | KM12 colon 106%

Cc1cc(Nc2c3ccccc3nc3ccccc23)ccc1NS(C)(=O)=O
active: SR leukemia -6.9%
inactive: RPMI-8226 leukemia 31.2% | OVCAR-5 ovarian 27.5% | OVCAR-4 ovarian 48.1% | SK-OV-3 ovarian 43.5% | IGROV1 ovarian 25.5% | OVCAR-3 ovarian 46.6% | HS 578T breast 52.4% | NCI/ADR-RES ovarian 57.7% | T-47D breast 45% | BT-549 breast 78.7% | MDA-MB-435 melanoma 36.8% | SW-620 colon 21.8% | MCF7 breast 27.4% | HCT-116 colon 13.7% | HCC-2998 colon 50.8% | KM12 colon 40.5%

COc1ccc(C(=O)O)cc1.[Ag]
active: SW-620 colon -61.9%
inactive: SR leukemia 60.1% | RPMI-8226 leukemia 103% | OVCAR-8 ovarian 105% | OVCAR-5 ovarian 104% | OVCAR-4 ovarian 117% | SK-OV-3 ovarian 114% | IGROV1 ovarian 110% | HS 578T breast 96.1% | NCI/ADR-RES ovarian 99.5% | T-47D breast 92.6% | MDA-MB-435 melanoma 95.3% | MCF7 breast 100% | HCT-116 colon 94.5% | HCC-2998 colon 104% | KM12 colon 87%

Nc1c(C(=O)C[C@@H](N)CO)ccc2c1C(=O)CCO2
inactive: SR leukemia 30.7% | RPMI-8226 leukemia 19.2% | OVCAR-8 ovarian 35.8% | OVCAR-5 ovarian 72.8% | OVCAR-4 ovarian 86.4% | IGROV1 ovarian 51.4% | OVCAR-3 ovarian 23.5% | HS 578T breast 110% | NCI/ADR-RES ovarian 61.2% | T-47D breast 33.6% | BT-549 breast 41.9% | MDA-MB-435 melanoma 68.3% | MCF7 breast 22.5% | HCT-116 colon 37.9% | KM12 colon 20.1%
active: SW-620 colon 5.93% | HCC-2998 colon -5.53%

CCc1c(C)c2ccc(O)c(-c3cc(-c4ccccc4)c(C#N)c(=O)[nH]3)c2oc1=O
inactive: SR leukemia 95.5% | RPMI-8226 leukemia 81% | OVCAR-8 ovarian 100% | OVCAR-5 ovarian 95.1% | SK-OV-3 ovarian 95.9% | IGROV1 ovarian 101% | OVCAR-3 ovarian 88.8% | HS 578T breast 118% | NCI/ADR-RES ovarian 99.9% | T-47D breast 85.9% | MDA-MB-435 melanoma 114% | SW-620 colon 105% | MCF7 breast 84.7% | HCT-116 colon 95.7% | KM12 colon 96.2%

Cc1ccc(C)c2c1SC1=NNC(Oc3ccc(Cl)cc3)=C(C#N)C(=N)N12
inactive: SR leukemia 113% | RPMI-8226 leukemia 98.7% | OVCAR-8 ovarian 108% | OVCAR-5 ovarian 111% | SK-OV-3 ovarian 95.7% | IGROV1 ovarian 87.8% | HS 578T breast 103% | NCI/ADR-RES ovarian 105% | T-47D breast 84.4% | BT-549 breast 107% | MDA-MB-435 melanoma 113% | SW-620 colon 104% | MCF7 breast 89.5% | HCC-2998 colon 105% | KM12 colon 109%

O=C(Nc1cccc(Cl)c1)Nc1ccccc1Cl
inactive: SR leukemia 82.1% | RPMI-8226 leukemia 55.9% | OVCAR-8 ovarian 87.3% | OVCAR-5 ovarian 115% | SK-OV-3 ovarian 101% | IGROV1 ovarian 85.9% | OVCAR-3 ovarian 78.4% | HS 578T breast 90.7% | NCI/ADR-RES ovarian 80.6% | T-47D breast 81.5% | BT-549 breast 99.2% | MDA-MB-435 melanoma 92.2% | SW-620 colon 89.5% | MCF7 breast 77.8% | HCT-116 colon 90% | HCC-2998 colon 99.8% | KM12 colon 89.9%

CN(C)N1C(=O)c2c(Cl)c(Cl)c(Cl)c(Cl)c2C1=O
inactive: SR leukemia 87.5% | RPMI-8226 leukemia 97% | OVCAR-8 ovarian 105% | OVCAR-5 ovarian 115% | OVCAR-4 ovarian 111% | SK-OV-3 ovarian 106% | OVCAR-3 ovarian 122% | HS 578T breast 99% | NCI/ADR-RES ovarian 101% | T-47D breast 93% | BT-549 breast 129% | MDA-MB-435 melanoma 114% | SW-620 colon 108% | MCF7 breast 95.7% | HCT-116 colon 101% | HCC-2998 colon 102% | KM12 colon 113%
